The AC50 is the concentration giving half of the maximal activity seen.

This passage reports outcome and AC50 results from PubChem BioAssay (EPA / NIEHS).

Read-out in experiment [1]: Urokinase-type plasminogen activator receptor (uPAR), PLAUR (gene 5329)
The experiment is described as follows: BSK_CASM3C_uPAR: BioMAP Diversity Plus: CASM3C Assay for Urokinase-type plasminogen activator receptor (uPAR) Biomarker Activity (AID 2283054).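 Further: cell-surface uPAR protein level quantified by ELISA.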 The settings on record: primary human coronary artery smooth muscle cells; actives raise or lower the signal.

Read-out in experiment [2]: Vascular cell adhesion molecule 1 (VCAM1), VCAM1 (gene 7412)
Put plainly: BSK_CASM3C_VCAM1: BioMAP Diversity Plus: CASM3C Assay for Vascular cell adhesion molecule 1 (VCAM1) Biomarker Activity (AID 2283055).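 Further: VCAM-1 protein level quantified by ELISA on the cells.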 As to conditions: primary human coronary artery smooth muscle cells; actives raise or lower the signal.

Read-out in experiment [3]: Epidermal growth factor receptor (EGFR), EGFR (gene 1956)
The experiment is described as follows: BSK_hDFCGF_EGFR: BioMAP Diversity Plus: hDFCGF Assay for Epidermal growth factor receptor (EGFR) Biomarker Activity (AID 2283057). The settings on record: primary human foreskin fibroblasts; actives raise or lower the signal. An outline of the steps:
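ELISA readout of EGFR on human dermal fibroblasts (primary foreskin cells), 24 h post-dosing; bidirectional curve fit vs DMSO baseline, gain or loss of signal scored.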

Experiment [4] is described as follows: BSK_hDFCGF_Proliferation: Cell Proliferation Assessment in the BioMAP Diversity Plus: hDFCGF Assay (AID 2283059).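 Further: curves fitted for both rise and fall of signal versus DMSO baseline.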 The settings on record: primary human foreskin fibroblasts. An outline of the steps: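 This proliferation readout used SRB total-protein staining of human foreskin fibroblasts […], normalized to DMSO with bidirectional curve fitting.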

Read-out in experiment [5]: Macrophage colony-stimulating factor (MCSF), CSF1 (gene 1435)
The experiment is described as follows: BSK_hDFCGF_MCSF: BioMAP Diversity Plus: hDFCGF Assay for Macrophage colony-stimulating factor (MCSF) Biomarker Activity (AID 2283060). As to conditions: primary human foreskin fibroblasts; actives raise or lower the signal. In a few lines:
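M-CSF levels read by ELISA at 24 h post-dosing in human skin fibroblasts. Parallel cultures stained with SRB assessed cytotoxicity at the same time point; response fitted in both directions against the DMSO baseline.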

Read-out in experiment [6]: TIMP metallopeptidase inhibitor 1 (TIMP1), TIMP1 (gene 7076)
The experiment is described as follows: BSK_hDFCGF_TIMP1: BioMAP Diversity Plus: hDFCGF Assay for TIMP metallopeptidase inhibitor 1 (TIMP1) Biomarker Activity (AID 2283062). The settings on record: primary human foreskin fibroblasts; actives raise or lower the signal. In a few lines: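 TIMP-1 measured by ELISA 24 h after chemical dosing of primary human skin fibroblasts, with gain or loss fitted relative to DMSO. Parallel SRB staining (560 nm) monitored overt cytotoxicity.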

Read-out in experiment [7]: Monokine induced gamma interferon (MIG), CXCL9 (gene 4283)
The experiment is described as follows: BSK_hDFCGF_MIG: BioMAP Diversity Plus: hDFCGF Assay for Monokine induced gamma interferon (MIG) Biomarker Activity (AID 2283063). The settings on record: primary human foreskin fibroblasts; actives raise or lower the signal. An outline of the steps:
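Human primary foreskin fibroblasts in the hDFCGF system, exposed to test chemical for 24 h; MIG measured by ELISA. Bidirectional curve fitting against DMSO negative control as activity baseline.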

Read-out in experiment [8]: Matrix Metallopeptidase 1 (MMP1), MMP1 (gene 4312)
Put plainly: BSK_hDFCGF_MMP1: BioMAP Diversity Plus: hDFCGF Assay for Matrix Metallopeptidase 1 (MMP1) Biomarker Activity (AID 2283064). The settings on record: primary human foreskin fibroblasts; actives raise or lower the signal. In a few lines: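 Human foreskin fibroblasts exposed to chemical for 24 h; MMP1 detected by ELISA, with DMSO as baseline for bidirectional fitting.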

Read-out in experiment [9]: Vascular cell adhesion molecule 1 (VCAM1), VCAM1 (gene 7412)
Put plainly: BSK_hDFCGF_VCAM1: BioMAP Diversity Plus: hDFCGF Assay for Vascular cell adhesion molecule 1 (VCAM1) Biomarker Activity (AID 2283065).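 On AC50: VCAM-1 protein level quantified by ELISA after 24 h chemical exposure.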 The settings on record: primary human foreskin fibroblasts; actives raise or lower the signal. An outline of the steps: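 ELISA readout of VCAM-1 on human dermal fibroblast primary cultures, 24 h after chemical exposure. Gain or loss of signal fitted in both directions against DMSO baseline.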

Read-out in experiment [10]: Plasminogen activator inhibitor-1 (PAI1), SERPINE1 (gene 5054)
Put plainly: BSK_hDFCGF_PAI1: BioMAP Diversity Plus: hDFCGF Assay for Plasminogen activator inhibitor-1 (PAI1) Biomarker Activity (AID 2283066). As to conditions: primary human foreskin fibroblasts; actives raise or lower the signal. An outline of the steps:
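ELISA readout of PAI-1 from primary human skin fibroblast cultures, 24 h after compound addition. Gain or loss of signal was fitted bidirectionally against DMSO baseline.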

Read-out in experiment [11]: Intercellular Adhesion Molecule 1 (ICAM1), ICAM1 (gene 3383)
Put plainly: BSK_KF3CT_ICAM1: BioMAP Diversity Plus: KF3CT Assay for Intercellular Adhesion Molecule 1 (ICAM1) Biomarker Activity (AID 2283067). As to conditions: primary human keratinocytes with fibroblasts; actives raise or lower the signal. An outline of the steps: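 Cell-surface ICAM-1 was measured by ELISA 24 h after dosing primary human skin keratinocytes co-cultured with fibroblasts. Parallel SRB staining tracked overt cytotoxicity. Gain or loss of signal was fitted relative to DMSO.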

Read-out in experiment [12]: Interferon-gamma inducible Protein 10 (IP10), CXCL10 (gene 3627)
The experiment is described as follows: BSK_KF3CT_IP10: BioMAP Diversity Plus: KF3CT Assay for Interferon-gamma inducible Protein 10 (IP10) Biomarker Activity (AID 2283068). The settings on record: primary human keratinocytes with fibroblasts; actives raise or lower the signal. In a few lines:
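Signal is secreted/surface IP-10 by ELISA in a human primary skin co-culture of keratinocytes and foreskin fibroblasts, taken 24 h post-dosing; DMSO served as negative control.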

Experiment [13] is described as follows: BSK_KF3CT_SRB: Viability Assessment in the BioMAP Diversity Plus: KF3CT Assay (AID 2283069). The settings on record: primary human keratinocytes with fibroblasts. An outline of the steps: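 Overt cytotoxicity is assessed as total protein by sulforhodamine B staining in parallel human skin co-cultures at 24 h after dosing. DMSO serves as negative control and baseline.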

Read-out in experiment [14]: Interleukin-1 alpha (IL1a), IL1A (gene 3552)
The experiment is described as follows: BSK_KF3CT_IL1a: BioMAP Diversity Plus: KF3CT Assay for Interleukin-1 alpha (IL1a) Biomarker Activity (AID 2283070). As to conditions: primary human keratinocytes with fibroblasts; actives raise or lower the signal. In a few lines: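 Readout is IL-1a level by ELISA, compared bidirectionally with DMSO as baseline. Cells: human keratinocytes co-cultured with foreskin fibroblasts, harvested 24 h post-dose.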

Read-out in experiment [15]: TIMP metallopeptidase inhibitor 2 (TIMP2), TIMP2 (gene 7077)
The experiment is described as follows: BSK_KF3CT_TIMP2: BioMAP Diversity Plus: KF3CT Assay for TIMP metallopeptidase inhibitor 2 (TIMP2) Biomarker Activity (AID 2283071). As to conditions: primary human keratinocytes with fibroblasts; actives raise or lower the signal. In a few lines:
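ELISA readout of TIMP-2 in keratinocyte plus foreskin fibroblast co-cultures (human skin primary cells), 24 h post-dose. Gain or loss of signal fitted relative to DMSO.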

Read-out in experiment [16]: Transforming growth factor beta 1 (TGFb1), TGFB1 (gene 7040)
The experiment is described as follows: BSK_KF3CT_TGFb1: BioMAP Diversity Plus: KF3CT Assay for Transforming growth factor beta 1 (TGFb1) Biomarker Activity (AID 2283072). The settings on record: primary human keratinocytes with fibroblasts; actives raise or lower the signal. An outline of the steps:
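Read-out: ELISA for TGF-b1 in keratinocyte/foreskin fibroblast human skin co-culture, 24 h after dosing; bidirectional curve fit vs DMSO baseline; gain or loss of signal scored.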

Read-out in experiment [17]: C-C motif chemokine 2 (Homo sapiens) (UniProt P13500)
The experiment is described as follows: BSK_KF3CT_MCP1: BioMAP Diversity Plus: KF3CT Assay for Monocyte Chemoattractant Protein 1 (MCP1/CCL2) Biomarker Activity (AID 2283073). The settings on record: primary human keratinocytes with fibroblasts; actives raise or lower the signal. An outline of the steps:
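ELISA read-out of MCP-1, 24 h post-dose, in primary human skin keratinocytes co-cultured with fibroblasts. Parallel SRB staining monitors cytotoxicity; changes fitted both directions relative to DMSO.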

Experiment [18] in a line: BSK_hDFCGF_SRB: Viability Assessment in the BioMAP Diversity Plus: hDFCGF Assay (AID 2283061).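 Further: cells exposed to compound for 24 h before the read.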 As to conditions: primary human foreskin fibroblasts. An outline of the steps: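 Viability was read as total protein: after 10% TCA fixation, wells were stained with 0.1% sulforhodamine B and read at 560 nm. Primary human foreskin fibroblasts were dosed for 24 h, with bidirectional fitting versus DMSO.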

Read-out in experiment [19]: Interleukin-8 (IL8), CXCL8 (gene 3576)
The experiment is described as follows: BSK_hDFCGF_IL8: BioMAP Diversity Plus: hDFCGF Assay for Interleukin-8 (IL8) Biomarker Activity (AID 2283058). As to conditions: primary human foreskin fibroblasts; actives raise or lower the signal. In a few lines:
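IL-8 levels read by ELISA at 24 hours after dosing human skin fibroblast cultures. Parallel SRB staining assessed overt cytotoxicity, and gain or loss of signal was fitted against DMSO control.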

The structures appear in SMILES notation. The source made the active and inactive calls. How the source made its calls: active means hit-call score of the fitted dose curve at least 0.9, where 1 is the maximum; inactive means score below 0.9.

For `OCc1ccco1`, the result in [1], in [2], in [3], in experiment [5], in experiment [6] and in experiment [7] was inactive. The outcome in experiment [8], in experiment [9], in [10], in experiment [11], in [12] and in [13] was inactive. The outcome in experiment [14], in experiment [15], in experiment [16] and in experiment [17] was inactive. Besides, the AC50 in experiment [4] was 29.6 µM (active).

With `Oc1ccc(-c2ccccc2)cc1`, the outcome in [1], in experiment [2], in experiment [3], in [4], in experiment [5] and in [18] was inactive. Also, the outcome in experiment [6], in experiment [7], in experiment [8], in experiment [9], in experiment [10] and in [11] was inactive. Besides, the result in [12], in [13], in experiment [15] and in experiment [16] was inactive. The concentration at half-maximal activity (AC50) in experiment [14] is 11.5 µM (active); in experiment [17] it was 0.016 µM (active).

Turning to `CCC(=O)C(CC(C)N(C)C)(c1ccccc1)c1ccccc1` (stereo unspecified), the outcome in experiment [1], in experiment [2], in experiment [3], in [4], in [5] and in [18] was inactive. The outcome in [6], in experiment [7], in experiment [8], in experiment [9], in experiment [10] and in [11] was inactive. For the same molecule, the result in experiment [12], in [13], in experiment [14], in experiment [15], in experiment [16] and in experiment [17] was inactive.

`CCN1CCC2(CC1)COc1cc3c(cc12)N(C(=O)c1ccc(-c2ccc(-c4nnc(C)o4)cc2C)cc1)CC3`: the AC50 in experiment [1] is 31.1 µM (active); in experiment [2] it was 27.6 µM (active); in experiment [4], 5.13 µM (active); in [5], 7.12 µM (active); in experiment [6] it was 9.3 µM (active); in [7], 11.2 µM (active). Also, the AC50 was 9.25 µM (active) in experiment [8]; 7.34 µM (active) in experiment [9]; 9.28 µM (active) in experiment [10]; 28.6 µM (active) in experiment [11]; 28.4 µM (active) in experiment [12]; 20.8 µM (active) in [13]. Further, the AC50 is 31.4 µM (active) in [14], 17.9 µM (active) in [15], 18.7 µM (active) in experiment [16] and 27 µM (active) in [17]. In addition, the outcome in [3] was inactive.

As for `Cn1sc(Cl)cc1=O`, the result in experiment [1], in experiment [12], in experiment [13], in [14], in experiment [15] and in experiment [16] was inactive. Further, in experiment [17], the outcome was inactive. The AC50 in experiment [2] was 20 µM (active); in [3] it was 33.6 µM (active); in experiment [19], 37.9 µM (active); in [4], 1.77 µM (active); in experiment [5], 25.6 µM (active); in experiment [6] it was 29.8 µM (active). Besides, the AC50 was 27.9 µM (active) in experiment [7]; 32.8 µM (active) in [8]; 23.4 µM (active) in experiment [9]; 35.2 µM (active) in experiment [10]; 20 µM (active) in [11].

`O=C(Nc1ccc2[nH]ccc2c1)c1cc2cc(F)ccc2n1Cc1cccc(F)c1`: the AC50 was 14.6 µM (active) in [1]; 29.2 µM (active) in [2]; 5.96 µM (active) in experiment [19]; 2.53 µM (active) in experiment [4]; 3.18 µM (active) in experiment [5]; 3.93 µM (active) in [6]. Also, the AC50 in experiment [7] is 4.77 µM (active); in experiment [8], 3.37 µM (active); in experiment [9], 2.65 µM (active); in experiment [10], 2.69 µM (active); in experiment [11], 8.14 µM (active); in experiment [12], 7.21 µM (active). For the same molecule, the AC50 in [13] is 5.91 µM (active); in experiment [14] it was 6.68 µM (active); in experiment [15] it was 7.19 µM (active); in experiment [16], 6.88 µM (active); in experiment [17] it was 6.52 µM (active). Besides, in experiment [3], the result was inactive.
